SMN2 splice enh = enhancers of SMN2 splice variant expression; Potency, µM (highest dose often 46.1 µM), actives largely listed as activators; HEK293 SMN2-luciferase splicing reporter, luminescence, 30-36 h; AID 1458; actives 2.8% (n = 210,000); further: nearly all actives have a fitted effect of over 55% in size
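HEK293 cells carry an SMN2 […]–luciferase reporter in which exon 7 inclusion puts luciferase in frame. Cells were plated 10-12 h before compound addition, then incubated 30-36 h at 37C. ONE-Glo luminescence was read; sodium butyrate at 4.5 mM final served as control.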
ELG1 repair inh = blocks ELG1-dependent DNA repair in HEK293T cells | HEK293T ELG1-luciferase reporter, luminescence, 16 h; DNA damage induced by 5-fluorouridine | Potency, µM (highest dose often 46.1 µM), most hits filed as inhibitors | actives 2.3% (n = 330,000) | AID 504467; further: nearly all actives have a fitted effect of over 55% in size
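Step one: seed 2,000 cells per well. Step two: pin-transfer compound or DMSO alongside 5-fluorouridine. Step three: incubate 16 hr, 37 °C, 5% CO2. Step four: add ONE-Glo, wait 30 min, read luminescence.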
NPC1 prom act = activates the NPC1 promoter. Huh7 NPC1 promoter luciferase reporter, 24 h. Potency, µM (titrated, usually from 9.22 µM), hits mostly activators. actives 2.4% (n = 320,000). AID 485313; further: nearly all actives have a fitted effect of over 60% in size
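Huh7 cells stably carrying NPC1 promoter–luciferase, plated in Opti-MEM with 10% FBS for 2 h, were exposed to compound in DMSO for 24 h at 37 °C; luciferase reagent was added for 10 min and luminescence read.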
FLuc modulator = inhibits or activates purified firefly luciferase, miR-21 counter-screen; AID 588342; actives 6.9% (n = 360,000); purified FLuc, Km substrates, luminescence inhibition; Potency, µM (top dose mostly 57.5 µM), most hits filed as inhibitors; further: nearly all actives have a fitted effect of over 55% in size
Target sequence (P08659 whole entry, looked up): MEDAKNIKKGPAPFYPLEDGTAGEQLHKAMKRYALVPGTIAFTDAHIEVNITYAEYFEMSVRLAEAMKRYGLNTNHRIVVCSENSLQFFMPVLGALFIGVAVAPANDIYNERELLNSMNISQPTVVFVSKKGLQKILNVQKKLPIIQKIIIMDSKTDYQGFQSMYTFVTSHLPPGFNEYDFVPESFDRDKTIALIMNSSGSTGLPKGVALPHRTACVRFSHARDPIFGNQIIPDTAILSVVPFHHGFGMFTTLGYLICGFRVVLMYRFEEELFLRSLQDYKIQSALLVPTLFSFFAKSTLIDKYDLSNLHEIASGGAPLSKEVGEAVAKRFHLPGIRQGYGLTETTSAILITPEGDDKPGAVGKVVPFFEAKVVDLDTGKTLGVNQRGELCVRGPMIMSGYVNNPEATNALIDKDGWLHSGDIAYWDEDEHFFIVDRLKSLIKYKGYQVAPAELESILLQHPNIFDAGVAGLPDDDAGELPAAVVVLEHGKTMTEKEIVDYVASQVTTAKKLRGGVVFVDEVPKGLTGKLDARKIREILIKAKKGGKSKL
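Purified P. pyralis luciferase, 10 nM final, with Km-level 10 uM D-luciferin and 10 uM ATP in 50 mM Tris acetate pH 7.5, 10 mM Mg acetate, 0.01% Tween-20, 0.05% BSA; 6-point qHTS titration about 60 µM downward; luminescence read.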
Rab9 prom act = Rab9 promoter activation; Huh7 Rab9 promoter-luciferase reporter, luminescence, 24 h; Potency, µM (top dose mostly 9.22 µM), most hits filed as activators; actives 2.8% (n = 320,000); further: nearly all actives have a fitted effect of over 60% in size
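Steps: seed 1500 Huh7 Rab9-luc cells per well, rest 2 h at 37 °C; add compound in DMSO; incubate 24 h; add luciferase reagent, 10 min ambient; read luminescence.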
ELG1 genotox = induces genotoxicity in HEK293T cells with luciferase-tagged ELG1; HEK293T ELG1-luciferase reporter, luminescence, 16 h; Potency, µM (series often up to 46 µM), hits mostly activators; actives 1.3% (n = 330,000); AID 504466; further: nearly all actives have a fitted effect of over 60% in size
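Genotoxicity was scored as increased ELG1-luciferase reporter signal, measured by ONE-Glo luminescence (30 min, room temperature). Compound or vehicle exposure of the HEK293T reporter cells lasted 16 hr at 37°C.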
Of the large screens only hits and unclear results are named; the others gave an inactive call. Only some compounds are listed: those with a hit (about 9.2% of all), similar ones and a draw of the others. The call rests on the fitted dose curve; in most records, active means well fitted curve in the direction sought with a large enough effect; inconclusive means small, poorly fitted or top-dose-only effect, or another doubt; inactive means no such curve, though single readings can be large; an effect the other way counts as inactive or inconclusive.

CC(=O)Nc1cccc(NC(=O)c2ccc(Br)cc2)c1	ELG1 repair inh inconclusive, FLuc modulator 23.9µM, Rab9 prom act inconclusive
CC(=O)Nc1cc(NC(C)=O)cc(C(=O)OCC(=O)c2ccc3c(c2)OCO3)c1	ELG1 repair inh inconclusive (no result: SMN2 splice enh)
COc1cc(-c2nnc(SCC(=O)Oc3ccc(C)cc3C)o2)cc(OC)c1OC	none (no result: SMN2 splice enh, ELG1 repair inh, NPC1 prom act, Rab9 prom act, ELG1 genotox)
CCOc1ccccc1OCC(=O)Nc1nc2ccccc2[nH]1	FLuc modulator 15µM
COc1ccc(/C=C/C(=O)NNC(=O)c2cc(C)oc2C)cc1	none (no result: SMN2 splice enh)
CCn1nc(NS(=O)(=O)c2ccccc2)c2cc3ccc(C)cc3nc21	FLuc modulator inconclusive (no result: SMN2 splice enh)
O=C(Nc1nc2ccccc2[nH]1)c1ccc([N+](=O)[O-])cc1	SMN2 splice enh 2.5µM, ELG1 repair inh inconclusive, NPC1 prom act 1µM, FLuc modulator inconclusive, Rab9 prom act 0.56µM, ELG1 genotox inconclusive
Cc1c(OCc2nn[nH]n2)ccc2c3c(c(=O)oc12)CCCC3	FLuc modulator 21µM
Cc1nccc(-c2cccc(N/N=C(\C#N)C(=O)c3ccccc3)c2)n1	ELG1 repair inh 15µM (no result: SMN2 splice enh)
NC(=O)c1cccc(NC(=O)Nc2ccc(Cl)cc2)c1	NPC1 prom act inconclusive, FLuc modulator inconclusive, Rab9 prom act inconclusive, ELG1 genotox inconclusive (no result: SMN2 splice enh)
CCOc1ccc2nc(N3CCCC(C(=O)NCc4ccccc4OC)C3)sc2c1 (stereo unspecified)	FLuc modulator inconclusive (no result: ELG1 repair inh, NPC1 prom act, Rab9 prom act, ELG1 genotox)
CCOC(=O)c1ccc(NC(=O)c2nc(SCc3ccccc3F)ncc2Cl)cc1	none (no result: ELG1 repair inh, NPC1 prom act, Rab9 prom act, ELG1 genotox)
O=c1[nH]nc(-c2ccc(F)cc2)cc1Cc1cccs1	none (no result: SMN2 splice enh)
CCOC(=O)c1c(C)[nH]c(C=Nc2ccccc2)c1O	SMN2 splice enh inconclusive, NPC1 prom act inconclusive, Rab9 prom act inconclusive
CN(C)c1ccc(/C=N/N=C/c2ccccc2O)cc1	ELG1 repair inh inconclusive, NPC1 prom act 0.45µM, FLuc modulator 0.3µM, Rab9 prom act 0.56µM, ELG1 genotox inconclusive
CN(CC1COc2ccccc2O1)C(=O)c1ccc(N(C)C)cc1 (stereo unspecified)	none
O=S(=O)(Nc1cc(Cl)ccc1-n1cncn1)c1cc(Br)ccc1Br	ELG1 repair inh 23µM (no result: SMN2 splice enh, FLuc modulator)
COc1ccc(-c2nc3ccccc3s2)cc1NC(=O)COc1ccc(C)cc1	SMN2 splice enh 1.3µM (no result: ELG1 repair inh, NPC1 prom act, Rab9 prom act, ELG1 genotox)
COc1ccc(N2CCN(CC(=O)NCc3ccc(Cl)cc3)CC2)cc1	none (no result: SMN2 splice enh)
COc1ccc(C(O)c2nc3ccccc3s2)cc1 (stereo unspecified)	none
Cn1ccnc1SCC(=O)Nc1ccc2nc(SCC(=O)NC3CC3)sc2c1	ELG1 repair inh inconclusive, NPC1 prom act inconclusive, FLuc modulator 19µM, Rab9 prom act inconclusive, ELG1 genotox 13µM
Cc1cccc(N2C(=NC(=O)c3ccccc3)SC3CS(=O)(=O)CC32)c1 (stereo unspecified)	none (no result: SMN2 splice enh)
CCCn1ccc2c(OCC(=O)Nc3cc(C)ccc3C)cccc2c1=O	none (no result: SMN2 splice enh, ELG1 repair inh, NPC1 prom act, Rab9 prom act, ELG1 genotox)
O=C(CSc1cccc[n+]1[O-])c1cc2ccccc2o1	ELG1 repair inh inconclusive, NPC1 prom act inconclusive, FLuc modulator 19µM, Rab9 prom act inconclusive, ELG1 genotox inconclusive
Cn1c(=O)c2c(nc(NCc3cccnc3)n2Cc2ccc(Cl)cc2)n(C)c1=O	ELG1 repair inh 21µM
CCC(C)Sc1nnc(CSc2nc3nc(C)cc(C)n3n2)o1 (stereo unspecified)	none
O=C(CSCc1ccccc1Cl)Nc1ccc2c(c1)OCCO2	ELG1 repair inh inconclusive, NPC1 prom act 1.78µM, FLuc modulator 6.75µM, Rab9 prom act 1.58µM, ELG1 genotox inconclusive
N/C(=N\c1nc2ccccc2o1)NC(=O)/C=C/c1ccccc1	none (no result: SMN2 splice enh)
COc1cccc(/C=N/NC(=O)C(=O)N2CCCC2)c1OC	none
COc1ccc(OC)c(/C=C/C(=O)OCC(=O)Nc2cccc(C(C)=O)c2)c1	none
Cc1ccc(C(=O)Nc2ccc3c(c2)OCO3)o1	SMN2 splice enh 11µM, ELG1 repair inh inconclusive, NPC1 prom act 2.8µM, FLuc modulator 11µM, ELG1 genotox 15µM
COc1ccc(CNC(=O)c2noc3c2CCCCC3)cc1	ELG1 repair inh inconclusive, FLuc modulator inconclusive, Rab9 prom act inconclusive

Screening data as filed in PubChem.
